Measurements from PubChem BioAssay (Tox21).
Results filed as inconclusive are left out. Active and inactive are the calls of the source. Unless noted, calls come from the whole dose curve; as a rule, active = well fitted curve in the direction sought with a large enough effect in the repeat runs; inconclusive = weak or mixed curves; inactive = no such curve, though single readings can be large; an effect the other way counts as inactive or inconclusive.

What was measured:
[1] = target: Peroxisome proliferator-activated receptor delta (Homo sapiens) (UniProt Q03181); experiment: qHTS assay to identify small molecule agonists of the peroxisome proliferator-activated receptor delta (PPARd) signaling pathway (AID 743212; calls by dose curve); conditions: HEK293H PPARd-UAS-bla, beta-lactamase FRET ratio, 17 h; series mostly up to 62.6 µM
Outline: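 Quantitative high-throughput agonist screen in a HEK293H beta-lactamase reporter line under UAS control. Compounds in DMSO, at 37 C. Fluorescence read after 2 h with FRET substrate at room temperature.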

[2] = target: Peroxisome proliferator-activated receptor delta (Homo sapiens) (UniProt Q03181); experiment: qHTS assay to identify small molecule antagonists of the peroxisome proliferator-activated receptor delta (PPARd) signaling pathway (AID 743215; active = well fitted inhibition curve with a large enough effect in the signal ratio in the repeat runs, not every such curve was filed as active; the % refers to the signal ratio); conditions: HEK293H PPARd-UAS-bla, beta-lactamase FRET ratio, antagonist, 17 h; series mostly up to 62 µM
Outline: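 Read-out is beta-lactamase FRET fluorescence, measured 2 h after substrate addition at room temperature. Beforehand, UAS-bla HEK293H cells carrying the PPARd reporter were exposed to compounds with L165041 at 300 nM final for 17 h at 37 C.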

[3] = target: Bile acid receptor (Homo sapiens) (UniProt Q96RI1); experiment: qHTS assay to identify small molecule antagonists of the farnesoid-X-receptor (FXR) signaling pathway (AID 743217; active = well fitted inhibition curve with a large enough effect in the signal ratio in the repeat runs, not every such curve was filed as active; the % refers to the signal ratio); conditions: HEK293T FXR-UAS-bla, beta-lactamase ratio, CDCA-stimulated, 16 h; series mostly up to 62.6 µM
Outline: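 HEK 293T FXR-UAS-bla, 5000 cells/well; compound + CDCA 50 uM final; 16 h, 37 °C; B/G FRET substrate 2 h RT; fluorescence.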

[4] = qHTS assay to identify small molecule agonists of the farnesoid-X-receptor (FXR) signaling pathway - cell viability counter screen (AID 743218); conditions: FXR-bla HEK293T viability, CellTiter-Glo luminescence, 16 h; series mostly up to 62.6 µM; note: nearly all actives have a fitted effect of over 45% in size
Outline: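 HEK 293T FXR-bla cells; 5 h pre-incubation, 16 h compound exposure at 37 C; LiveBLAzer substrate 2 h RT, then CellTiter-Glo 30 min RT, luminescence.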

[5] = target: Bile acid receptor (Homo sapiens) (UniProt Q96RI1); experiment: qHTS assay to identify small molecule agonists of the farnesoid-X-receptor (FXR) signaling pathway (AID 743220; active = well fitted activation curve with a large enough effect in the signal ratio in the repeat runs, not every such curve was filed as active; the % refers to the signal ratio); conditions: HEK293T FXR-UAS-bla, beta-lactamase FRET ratio, 16 h; series mostly up to 62.6 µM
Outline: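 Beta-lactamase reporter under UAS control in GeneBLAzer FXR HEK 293T cells (5000/well) measured with LiveBLAzer FRET substrate after 2 h at room temperature. Compound exposure lasted 16 h at 37C.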

[6] = qHTS assay to identify small molecule antagonists of the farnesoid-X-receptor (FXR) signaling pathway - cell viability counter screen (AID 743221; active = well fitted cell-killing curve with a large enough effect in the repeat runs, not every such curve was filed as active; note: nearly all actives have a fitted effect of over 50% in size); conditions: FXR-bla HEK293T viability, CellTiter-Glo luminescence, 16 h; series mostly up to 62.6 µM
Outline: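 In GeneBLAzer FXR-UAS-bla HEK 293T cells stimulated with 50 uM chenodeoxycholic acid (final), compounds acted for 16 h at 37 C. Viability was assessed afterwards by CellTiter-Glo luminescence.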

[7] = target: Vitamin D3 receptor (Homo sapiens) (UniProt P11473); experiment: qHTS assay to identify small molecule agonists of the vitamin D receptor (VDR) signaling pathway (AID 743222; calls by dose curve); conditions: HEK293T VDR-UAS-bla, beta-lactamase FRET ratio, 16 h; series mostly up to 63.5 µM
Outline: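 VDR-bla cells, 2,000/well; 4 h preincubation 37C; cpd (DMSO) 16 h; LiveBLAzer B/G substrate 2 h RT; fluorescence intensity read.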

[8] = target: Vitamin D3 receptor (Homo sapiens) (UniProt P11473); experiment: qHTS assay to identify small molecule antagonists of the vitamin D receptor (VDR) signaling pathway (AID 743223; active = well fitted inhibition curve with a large enough effect in the signal ratio in the repeat runs, not every such curve was filed as active; the % refers to the signal ratio); conditions: VDR-UAS-bla HEK293T, beta-lactamase FRET ratio, 16 h; series mostly up to 61 µM
Outline: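 Agonist 1alpha,25-dihydroxyvitamin D3 (3 nM in well) was added with each compound to VDR-bla cells preincubated 4 h. Cells stood 16 h at 37C, then FRET substrate 2 h at room temperature; fluorescence intensity recorded.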

[9] = qHTS assay to identify small molecule agonists of the vitamin D receptor (VDR) signaling pathway - cell viability counter screen (AID 743224); conditions: VDR-bla HEK293T viability, CellTiter-Glo luminescence, 16 h; series mostly up to 62.6 µM; note: nearly all actives have a fitted effect of over 50% in size
Outline: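 Luminescence from CellTiter-Glo, read after 30 min at room temperature, reports viability of VDR-bla cells treated with compounds for 16 h at 37C in the wells used for the beta-lactamase FRET read.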

[10] = qHTS assay to identify small molecule antagonists of the peroxisome proliferator-activated receptor delta (PPARd) signaling pathway - cell viability counter screen (AID 743213); conditions: PPARd-bla HEK293H viability, CellTiter-Glo luminescence, 17 h; series mostly up to 62 µM; note: nearly all actives have a fitted effect of over 50% in size
Outline: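 Agonist-stimulated (L165041, 300 nM final) HEK293H PPARd UAS-bla cells are exposed to compounds for 17 h at 37 C, and ATP-based luminescence (CellTiter-Glo) from the same wells reports cytotoxicity.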

Measured: outcome

Chain of Bile acid receptor (Homo sapiens) (Q96RI1 whole entry, looked up): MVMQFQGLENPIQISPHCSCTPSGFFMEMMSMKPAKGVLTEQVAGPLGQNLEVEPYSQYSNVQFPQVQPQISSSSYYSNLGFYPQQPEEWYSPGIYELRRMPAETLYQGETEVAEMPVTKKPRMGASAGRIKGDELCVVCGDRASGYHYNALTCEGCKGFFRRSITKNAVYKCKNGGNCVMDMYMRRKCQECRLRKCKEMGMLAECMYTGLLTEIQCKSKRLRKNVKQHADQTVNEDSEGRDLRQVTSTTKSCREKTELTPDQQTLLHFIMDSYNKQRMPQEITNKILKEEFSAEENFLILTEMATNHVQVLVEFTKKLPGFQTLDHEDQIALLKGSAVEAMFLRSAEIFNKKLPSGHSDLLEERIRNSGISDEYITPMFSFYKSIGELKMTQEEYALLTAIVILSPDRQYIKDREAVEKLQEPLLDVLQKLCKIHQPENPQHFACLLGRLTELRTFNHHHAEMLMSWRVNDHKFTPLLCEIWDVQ
Chain of Peroxisome proliferator-activated receptor delta (Homo sapiens) (Q03181 whole entry, looked up): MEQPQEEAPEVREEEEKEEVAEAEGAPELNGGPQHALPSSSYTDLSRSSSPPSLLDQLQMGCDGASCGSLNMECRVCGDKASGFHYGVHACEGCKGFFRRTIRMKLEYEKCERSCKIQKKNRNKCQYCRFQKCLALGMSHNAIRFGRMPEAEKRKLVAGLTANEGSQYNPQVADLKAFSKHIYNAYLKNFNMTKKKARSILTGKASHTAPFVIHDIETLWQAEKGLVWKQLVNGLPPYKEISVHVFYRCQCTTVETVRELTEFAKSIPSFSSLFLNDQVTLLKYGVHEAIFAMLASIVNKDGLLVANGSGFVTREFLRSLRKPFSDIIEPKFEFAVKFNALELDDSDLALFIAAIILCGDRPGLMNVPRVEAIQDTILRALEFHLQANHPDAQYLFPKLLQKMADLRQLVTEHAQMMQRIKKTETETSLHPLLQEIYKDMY
Chain of Vitamin D3 receptor (Homo sapiens) (P11473 whole entry, looked up): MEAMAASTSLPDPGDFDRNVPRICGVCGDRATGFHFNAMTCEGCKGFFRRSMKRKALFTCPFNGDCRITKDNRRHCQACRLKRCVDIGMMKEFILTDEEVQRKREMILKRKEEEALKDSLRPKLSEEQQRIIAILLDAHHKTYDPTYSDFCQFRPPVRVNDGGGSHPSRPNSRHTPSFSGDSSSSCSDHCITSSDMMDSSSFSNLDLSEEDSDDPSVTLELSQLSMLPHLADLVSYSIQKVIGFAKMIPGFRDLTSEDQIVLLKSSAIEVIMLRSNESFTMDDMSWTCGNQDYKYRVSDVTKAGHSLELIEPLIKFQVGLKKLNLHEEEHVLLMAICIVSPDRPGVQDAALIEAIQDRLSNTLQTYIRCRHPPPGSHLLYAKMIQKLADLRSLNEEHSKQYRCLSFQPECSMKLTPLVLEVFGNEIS

COc1cc(C(=O)OC(COCCC(C)C)CN2CCOCC2)cc(OC)c1OC (stereo unspecified)
inactive: [1] | [2] | [3] | [4] | [5] | [6] | [7] | [8] | [9]

CC(CO)(CO)[N+](=O)[O-]
inactive: [1] | [10] | [3] | [4] | [5] | [6] | [7] | [9]

CCOC(=O)C1=NOC(c2ccccc2)(c2ccccc2)C1
inactive: [1] | [10] | [3] | [5] | [6] | [7] | [8] | [9]

CO[Si](C)(OC)c1ccccc1
inactive: [1] | [10] | [4] | [6] | [7] | [9]
